Reference: PubChem BioAssay (NCI)
About 83,000 compounds went through this panel and 20% of them were active in at least one assay; those are over-represented in the sample as a whole.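 Cell lines were cultured in 96-well plates, exposed to a single compound concentration, and assessed for percent growth 48 hours later.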 Activity calls are given as the source filed them. How the source made its calls: active means growth percent below 10; inactive means the rest.

Experiments:
Assay in all cases: NCI-60 one-dose screen, 48 h (100 = growth as untreated, 0 = no growth, -100 = all killed)
Details in all cases: 10 µM unless noted
SR leukemia = system: SR leukemia
RPMI-8226 leukemia = system: RPMI-8226 leukemia
OVCAR-5 ovarian = system: OVCAR-5 ovarian
OVCAR-4 ovarian = system: OVCAR-4 ovarian
SK-OV-3 ovarian = system: SK-OV-3 ovarian
IGROV1 ovarian = system: IGROV1 ovarian
OVCAR-3 ovarian = system: OVCAR-3 ovarian
HS 578T breast = system: HS 578T breast
NCI/ADR-RES ovarian = system: NCI/ADR-RES ovarian
T-47D breast = system: T-47D breast
BT-549 breast = system: BT-549 breast
SW-620 colon = system: SW-620 colon
MCF7 breast = system: MCF7 breast
HCT-116 colon = system: HCT-116 colon
HCC-2998 colon = system: HCC-2998 colon
KM12 colon = system: KM12 colon
MDA-MB-435 melanoma = system: MDA-MB-435 melanoma
OVCAR-8 ovarian = system: OVCAR-8 ovarian

Measured: growth

Clc1cccc(Cl)c1/C=C/c1cc(/C=C/c2c(Cl)cccc2Cl)[nH]n1
inactive: SR leukemia 24.7% | RPMI-8226 leukemia 21.8% | OVCAR-5 ovarian 33.4% | OVCAR-4 ovarian 54.6% | SK-OV-3 ovarian 44.4% | IGROV1 ovarian 48% | HS 578T breast 45.5% | T-47D breast 57% | BT-549 breast 30.7% | SW-620 colon 18.2% | MCF7 breast 20.9% | HCT-116 colon 15.5% | HCC-2998 colon 35.1% | KM12 colon 24.9%
active: OVCAR-3 ovarian -16.5% | NCI/ADR-RES ovarian 4.02%

CC(C)(C)C(CCc1ccc(Cl)cc1)N1CCN(C2CCCCC2)CC1 (configuration not stated)
active: SR leukemia -13.2%
inactive: RPMI-8226 leukemia 24.4% | OVCAR-5 ovarian 60.2% | OVCAR-4 ovarian 42.6% | SK-OV-3 ovarian 59.9% | IGROV1 ovarian 62.8% | OVCAR-3 ovarian 41.6% | HS 578T breast 68.9% | NCI/ADR-RES ovarian 60.6% | T-47D breast 23.2% | BT-549 breast 50% | MDA-MB-435 melanoma 39.2% | SW-620 colon 35% | MCF7 breast 31.6% | HCT-116 colon 17.5% | HCC-2998 colon 27% | KM12 colon 36.8%

O=C(NCCCNc1cc(-c2cn(-c3ccccc3)nc2-c2cccc(O)c2)ccn1)c1ccc(F)cc1
inactive: OVCAR-5 ovarian 58% | OVCAR-4 ovarian 39.8% | SK-OV-3 ovarian 30.1% | IGROV1 ovarian 45.8% | OVCAR-3 ovarian 38.4% | NCI/ADR-RES ovarian 19% | MCF7 breast 13.7% | HCT-116 colon 10.8% | KM12 colon 12%
active: SR leukemia -26.4% | RPMI-8226 leukemia -9.31% | HS 578T breast -16.7% | T-47D breast -10.8% | BT-549 breast -6.04% | MDA-MB-435 melanoma -67.7% | SW-620 colon 5.38% | HCC-2998 colon -60%

COc1ccc(/C=N/C2=C(C#N)C(c3ccc(OC)cc3)c3ccc4ccccc4c3O2)cc1 (configuration not stated)
inactive: RPMI-8226 leukemia 81.7% | OVCAR-8 ovarian 84.7% | OVCAR-5 ovarian 104% | OVCAR-4 ovarian 85.4% | SK-OV-3 ovarian 77.6% | IGROV1 ovarian 56.2% | OVCAR-3 ovarian 78.9% | HS 578T breast 84.2% | NCI/ADR-RES ovarian 45% | T-47D breast 73.6% | BT-549 breast 84% | SW-620 colon 43.3% | MCF7 breast 34.4% | HCT-116 colon 71.7% | HCC-2998 colon 97.4% | KM12 colon 59.4%
active: MDA-MB-435 melanoma -10.9%

CC(C)(C)n1cc(-c2ccnc(NCCCNS(=O)(=O)c3ccccc3)c2)c(-c2ccccc2)n1
inactive: SR leukemia 31.7% | RPMI-8226 leukemia 65.5% | OVCAR-5 ovarian 94% | OVCAR-4 ovarian 70.4% | SK-OV-3 ovarian 85.1% | IGROV1 ovarian 78.3% | OVCAR-3 ovarian 83.9% | HS 578T breast 96% | NCI/ADR-RES ovarian 74.6% | BT-549 breast 53.4% | MDA-MB-435 melanoma 82.1% | SW-620 colon 77.1% | MCF7 breast 62% | HCT-116 colon 57.5% | KM12 colon 71.9%
active: T-47D breast 9.34%

COc1ccc(C2c3ccc4ccccc4c3Oc3nc(C)[nH]c(=O)c32)cc1 (configuration not stated)
inactive: RPMI-8226 leukemia 102% | OVCAR-8 ovarian 101% | OVCAR-5 ovarian 114% | OVCAR-4 ovarian 113% | SK-OV-3 ovarian 100% | IGROV1 ovarian 95.8% | OVCAR-3 ovarian 108% | HS 578T breast 96.3% | NCI/ADR-RES ovarian 93.9% | T-47D breast 92.2% | BT-549 breast 109% | MDA-MB-435 melanoma 42.4% | SW-620 colon 97.4% | MCF7 breast 96.1% | HCT-116 colon 107% | HCC-2998 colon 103% | KM12 colon 98.6%

CCN(CC)CCn1nc2c3c(cccc3c1=O)-c1ccccc1-2
active: SR leukemia 4.64% | SK-OV-3 ovarian 7.24% | T-47D breast 9.48% | MCF7 breast 4.36%
inactive: RPMI-8226 leukemia 24.9% | IGROV1 ovarian 15.6% | OVCAR-3 ovarian 52.5% | HS 578T breast 76.1% | NCI/ADR-RES ovarian 35.1% | BT-549 breast 59.3% | MDA-MB-435 melanoma 39.7% | SW-620 colon 14.3% | HCT-116 colon 16.3% | HCC-2998 colon 34.7% | KM12 colon 34%

Cn1cc(-c2csc(-c3ccccc3)n2)c2cccnc21
inactive: HS 578T breast 20.8% [100 µM]
active: SR leukemia 0.511% [100 µM] | OVCAR-8 ovarian 2.29% [100 µM] | OVCAR-5 ovarian -44.2% [100 µM] | SK-OV-3 ovarian -30.1% [100 µM] | IGROV1 ovarian -20.7% [100 µM] | OVCAR-3 ovarian -31.8% [100 µM] | NCI/ADR-RES ovarian -27.8% [100 µM] | T-47D breast -45.4% [100 µM] | BT-549 breast -39.4% [100 µM] | MDA-MB-435 melanoma -45.2% [100 µM] | SW-620 colon -34.1% [100 µM] | MCF7 breast -44.7% [100 µM] | HCT-116 colon -76.9% [100 µM] | HCC-2998 colon -79.3% [100 µM] | KM12 colon -68.6% [100 µM]

COc1cc(CCC[P+](c2ccccc2)(c2ccccc2)c2ccccc2)cc2c1OCO2
active: RPMI-8226 leukemia 9.71% | MDA-MB-435 melanoma 3.36%
inactive: OVCAR-8 ovarian 29.5% | OVCAR-5 ovarian 59.1% | OVCAR-4 ovarian 12.4% | SK-OV-3 ovarian 82.4% | IGROV1 ovarian 28.8% | OVCAR-3 ovarian 19.7% | HS 578T breast 45.5% | NCI/ADR-RES ovarian 101% | T-47D breast 11.5% | BT-549 breast 23.3% | SW-620 colon 37.6% | MCF7 breast 18.2% | HCT-116 colon 22.8% | HCC-2998 colon 24.3% | KM12 colon 10.7%

COc1cccc(/C=C/C(=O)c2c(C)nc3ccccc3c2/C=C/c2ccc(C)cc2)c1OC
active: RPMI-8226 leukemia 8.55% | HCT-116 colon 8.38%
inactive: OVCAR-8 ovarian 49.6% | OVCAR-5 ovarian 67.5% | OVCAR-4 ovarian 56.6% | SK-OV-3 ovarian 84.8% | IGROV1 ovarian 36.4% | OVCAR-3 ovarian 52.4% | HS 578T breast 68.3% | NCI/ADR-RES ovarian 40.6% | T-47D breast 29.1% | BT-549 breast 69.1% | MDA-MB-435 melanoma 55.5% | SW-620 colon 31% | MCF7 breast 13.8% | HCC-2998 colon 36.4% | KM12 colon 65.6%

COc1cccc(-c2nn(-c3ccccc3)cc2-c2ccnc(NCCCNC(=O)c3cccc(C(F)(F)F)c3)c2)c1
active: SR leukemia -29% | RPMI-8226 leukemia 9.33% | T-47D breast -19.6% | BT-549 breast 1.62%
inactive: OVCAR-5 ovarian 71.6% | OVCAR-4 ovarian 31.3% | SK-OV-3 ovarian 28.3% | IGROV1 ovarian 58.8% | OVCAR-3 ovarian 41.4% | HS 578T breast 33.7% | NCI/ADR-RES ovarian 22.6% | MDA-MB-435 melanoma 24.6% | SW-620 colon 33.2% | MCF7 breast 18.1% | HCT-116 colon 10.6% | HCC-2998 colon 21.7% | KM12 colon 23%

Cc1ccc(-c2cc3c(cc2O)C2CCCCC2(N2CCOCC2)O3)cc1 (configuration not stated)
inactive: SR leukemia 86% | RPMI-8226 leukemia 96% | OVCAR-4 ovarian 91% | SK-OV-3 ovarian 104% | IGROV1 ovarian 104% | OVCAR-3 ovarian 110% | HS 578T breast 108% | NCI/ADR-RES ovarian 99.1% | T-47D breast 85% | BT-549 breast 95.4% | MDA-MB-435 melanoma 98.4% | SW-620 colon 117% | MCF7 breast 88.5% | HCT-116 colon 97.3% | HCC-2998 colon 106% | KM12 colon 109%

Cn1cc(-c2csc(-c3cccc(F)c3)n2)c2cccnc21
active: SR leukemia 0.511% [100 µM] | OVCAR-8 ovarian 1.57% [100 µM] | OVCAR-5 ovarian -52.4% [100 µM] | OVCAR-4 ovarian -44.8% [100 µM] | SK-OV-3 ovarian -20.8% [100 µM] | IGROV1 ovarian -22.6% [100 µM] | OVCAR-3 ovarian -44.7% [100 µM] | NCI/ADR-RES ovarian -34.4% [100 µM] | T-47D breast -47.9% [100 µM] | BT-549 breast -36.9% [100 µM] | MDA-MB-435 melanoma -53.6% [100 µM] | SW-620 colon -49.8% [100 µM] | MCF7 breast -62% [100 µM] | HCC-2998 colon -84.6% [100 µM] | KM12 colon -70% [100 µM]
inactive: HS 578T breast 15.9% [100 µM]

CCSC1=NC2C(N(CC)C(=O)N2CC)N1/N=C/C=C/c1ccccc1[N+](=O)[O-] (configuration not stated)
inactive: SR leukemia 15.1% | RPMI-8226 leukemia 17.3% | OVCAR-5 ovarian 22.8% | OVCAR-4 ovarian 42.6% | SK-OV-3 ovarian 28% | IGROV1 ovarian 15.3% | T-47D breast 63.3% | BT-549 breast 10.1% | SW-620 colon 16.7% | MCF7 breast 12.3% | HCC-2998 colon 11% | KM12 colon 10.1%
active: OVCAR-3 ovarian -2.75% | HS 578T breast 6.38% | NCI/ADR-RES ovarian 4.68% | MDA-MB-435 melanoma -37.4% | HCT-116 colon 4.16%

COc1ccc2[nH]c(O)c(/C=c3/cc4c(c(-c5cc(OC)c(OC)c(OC)c5)n3)=Nc3ccccc3-4)c2c1
active: RPMI-8226 leukemia 1.39%
inactive: SR leukemia 10.4% | OVCAR-5 ovarian 116% | OVCAR-4 ovarian 64.8% | SK-OV-3 ovarian 113% | IGROV1 ovarian 85.8% | OVCAR-3 ovarian 74.5% | HS 578T breast 73.9% | NCI/ADR-RES ovarian 39.4% | T-47D breast 78.7% | BT-549 breast 69.5% | MDA-MB-435 melanoma 29.6% | SW-620 colon 62.8% | MCF7 breast 23.4% | HCT-116 colon 36.8% | HCC-2998 colon 77.1% | KM12 colon 52.5%

COc1cc(N=Nc2cc(Cc3ccc(N(C)C)cc3)c(N)cc2N(C)C)c2ncccc2c1
inactive: OVCAR-5 ovarian 42.8% | HS 578T breast 18.3% | BT-549 breast 29.6% | MDA-MB-435 melanoma 18.7% | HCC-2998 colon 26.1%
active: SR leukemia -13.5% | RPMI-8226 leukemia -53.4% | OVCAR-4 ovarian -48.9% | SK-OV-3 ovarian -0.131% | IGROV1 ovarian 7.41% | OVCAR-3 ovarian -28.7% | NCI/ADR-RES ovarian -17.8% | T-47D breast -12.1% | SW-620 colon -33.7% | MCF7 breast -1.6% | HCT-116 colon -23.7% | KM12 colon -11.4%

O=C(O)CN1C(=O)CCC1=O
inactive: SR leukemia 112% | OVCAR-8 ovarian 99.4% | OVCAR-5 ovarian 101% | SK-OV-3 ovarian 104% | IGROV1 ovarian 118% | OVCAR-3 ovarian 115% | HS 578T breast 115% | NCI/ADR-RES ovarian 112% | T-47D breast 90.4% | BT-549 breast 103% | MDA-MB-435 melanoma 102% | SW-620 colon 114% | MCF7 breast 92% | HCC-2998 colon 110% | KM12 colon 104%

O=C(/C=C/c1c(Cl)nc2sccn12)c1ccc(F)c(F)c1
inactive: RPMI-8226 leukemia 55.6% | OVCAR-8 ovarian 92.7% | OVCAR-5 ovarian 76.2% | OVCAR-4 ovarian 79.4% | SK-OV-3 ovarian 71.3% | IGROV1 ovarian 87.5% | OVCAR-3 ovarian 81.7% | HS 578T breast 73.3% | NCI/ADR-RES ovarian 85.6% | T-47D breast 50.3% | BT-549 breast 71.6% | MDA-MB-435 melanoma 82.6% | SW-620 colon 77.3% | MCF7 breast 45.2% | HCT-116 colon 69.5% | HCC-2998 colon 85.6% | KM12 colon 83%
